Compound activity deposited in PubChem BioAssay by several laboratories.
CYP2C9 inh – blockers of cytochrome P450 2C9 activity – biochemical, luminescence, ADME assay, primary screen; 20% of 96,000 active; inhibition, % at 5 µM; AID 777, 2007; CYP2C9 Supersomes, luciferin-H conversion; P11712;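 active means blocking of liver enzyme CYP2C9 beyond about 50% at 5 µM, limit read from the data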
Target sequence (P11712 whole entry, looked up): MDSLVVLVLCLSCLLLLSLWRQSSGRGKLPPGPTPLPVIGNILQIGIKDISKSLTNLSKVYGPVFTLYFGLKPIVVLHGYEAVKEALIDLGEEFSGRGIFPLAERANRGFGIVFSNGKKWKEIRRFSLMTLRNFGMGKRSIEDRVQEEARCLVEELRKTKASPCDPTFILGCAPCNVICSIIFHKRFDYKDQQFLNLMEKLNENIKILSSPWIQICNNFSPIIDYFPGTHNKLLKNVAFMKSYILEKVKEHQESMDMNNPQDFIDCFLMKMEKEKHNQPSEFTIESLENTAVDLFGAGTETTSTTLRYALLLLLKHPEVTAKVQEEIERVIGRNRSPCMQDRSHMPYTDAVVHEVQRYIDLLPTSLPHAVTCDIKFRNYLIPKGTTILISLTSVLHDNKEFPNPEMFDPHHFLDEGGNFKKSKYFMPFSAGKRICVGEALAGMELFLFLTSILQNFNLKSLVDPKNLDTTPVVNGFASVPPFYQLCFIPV
Measles CPE – compounds protecting cells from measles virus cytopathic effect, primary screen, measles RdRp inhibitor project, single point, MLSMR library, absorbance. 1.5% of 140,000 active. protection (pct of control), % at 4 µM. Measles virus-infected cells, CPE protection; in the data active means protection mostly above about 24%, no sharp cut-off; inactive means mostly below about 26%
CYP2C19 activ – human CYP2C19 activators, primary screen, biochemical, luminescence; 96,000 tested, under 10 active; AID 1025, 2008; activation factor at 5 µM; recombinant CYP2C19, luciferin-H EGE luminescence; active compounds read high; 0 = fully inhibited enzyme, 1 = untreated enzyme;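 active means activation factor of at least 2 at 5 µM in the primary screen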;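 further: 0 = wells with 2.5 mM tranylcypromine and 1 = vehicle-only wells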
CYP2C9 act – human CYP2C9 activators, primary screen, biochemical, luminescence. Cytochrome P450 2C9 (Homo sapiens), P11712. recombinant CYP2C9, luciferin-H conversion; active compounds read high; factor 1 = untreated enzyme, 0 = blocked. activation factor at 5 µM. 1.4% of 96,000 active. AID 1024, 2008;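 active means activation factor of 2 or more for CYP2C9 at a 5 µM dose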;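 further: 0 = sulfaphenazole-blocked wells and 1 = vehicle-only wells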
CYP2C19 inhib – blockers of cytochrome P450 2C19 activity – biochemical, luminescence, ADME assay, primary screen; P33261; CYP2C19 Supersomes, luciferin-H EGE luminescence, 30 min; inhibition, % at 5 µM; 21% of 96,000 active; AID 778, 2007;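 active means CYP2C19 inhibition above a set limit at 5 µM in the primary screen, cut at about 50% in these data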;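 further: plate controls were negative control wells for no effect and 2.5 mM tranylcypromine positive control for full effect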
* = called active by the depositor; . = no result shown. Most compounds without a hit are left out; they make up all but 22% or so of the library.

SMILES | CYP2C9 inh | Measles CPE | CYP2C19 activ | CYP2C9 act | CYP2C19 inhib
Oc1ccccc1-c1nc(N2CCCC2)c2ccccc2n1 | -11 | 9 | 1 | 1.1 | 2
Cc1ccc(S(=O)(=O)N(C)CC(=O)OCC(=O)N2CCN(c3ccccc3)CC2)cc1 | . | 12 | . | . | .
CCOC(=O)N1CCN(C(=O)CCc2ccc(S(=O)(=O)NCCc3ccccc3)cc2)CC1 | 78* | 17 | 0.2 | 0.2 | 82*
O=C1C(O)CC2c3ccccc3CC3(CCCC3)N12 (configuration not stated) | 16 | 14 | 1 | 0.8 | 2
O=C(NCCc1ccccc1)c1cccnc1 | -5 | 11 | 1 | 1 | -1
CSCSC1=C(C#N)C(c2ccccc2Cl)C(C(C)=O)=C(C)N1 (configuration not stated) | 82* | 6 | 0.2 | 0.2 | 85*
CCOC(=O)Cc1csc(NC(=S)NC(=O)c2ccccc2)n1 | . | 4 | . | . | .
Clc1ccccc1-c1nnc2sc(-c3ccco3)nn12 | 33 | 6 | 0.3 | 0.7 | 69*
N#CCSc1nc2ccccc2c(=O)n1CCC(=O)NC1CCCCC1 | -25 | 3 | 0 | 1.2 | 97*
Cc1ccc2c(c1)c1c3n2CC(=C2C(=O)OC(C)(C)OC2=O)NC3CCC1 (configuration not stated) | 81* | 5 | 0.6 | 0.2 | 40
O=C(Cc1ccccc1)Nc1ccc(NC(=O)c2cccs2)c(Cl)c1 | . | 6 | . | . | .
Clc1ccc(-c2nnc3sc(-c4ccco4)nn23)c(Cl)c1 | 8 | . | 1 | 0.9 | -2
CCCn1c(SCC(N)=O)nnc1-c1ccco1 | 6 | 16 | 1 | 0.9 | 0
COc1ccc(OC)c(C2CC(=O)C(C)C(c3cc(OC)ccc3OC)N2)c1 (configuration not stated) | 76* | 9 | 0.6 | 0.2 | 35
N#Cc1c(N)oc(-c2ccccc2)c1-c1ccccc1 | 56* | 8 | 0.3 | 0.4 | 75*
O=C(COc1ccc(S(=O)(=O)NCc2ccccc2)cc1Cl)NCC1CCCO1 (configuration not stated) | 78* | 28 | 1 | 0.2 | -1
O=C(NCCN1CCN(c2ccccc2)CC1)c1cccn2c(=O)c3ccccc3nc12 | . | 4 | . | . | .
CC(=O)c1ccc(N2CCN(C(=O)c3cc(-c4ccc5c(c4)OCO5)nc4ccccc34)CC2)cc1 | 62* | 7 | 0.6 | 0.4 | 37
CN(C)C(=O)/C(=C\c1cccc(Oc2ccccc2)c1)NC(=O)c1ccccc1 | . | 4 | . | . | .
CN(C)c1ccnc(SCc2ccccc2Cl)c1C#N | -4 | 6 | 0.3 | 1 | 70*
CCCCn1nc2cc(C(=O)NCc3ccc4c(c3)OCO4)ccc2c1OCC | 66* | 23 | 0.4 | 0.3 | 59*
Cc1ccccc1OCCC(=O)NCCc1ccc(S(N)(=O)=O)cc1 | . | 18 | . | . | .
Cc1ccc(NC(NC(=O)c2cccs2)C(Cl)(Cl)Cl)cc1C (configuration not stated) | 56* | 4 | 0.9 | 0.4 | 12
C/C(=N\NC(=O)CC1N=C(Cc2ccccc2)NNC1=O)c1ccc(C)cc1 (configuration not stated) | -11 | 5 | 0.9 | 1.1 | 8
COc1ccc(OC(C)C(=O)Nc2cccc(OC)c2)cc1 (configuration not stated) | 75* | 5 | 0.1 | 0.3 | 87*
SMILES | CYP2C9 inh | Measles CPE | CYP2C19 activ | CYP2C9 act | CYP2C19 inhib
COc1ccc(CCN(C)CCCC(C#N)(c2ccc(OC)c(OC)c2)C(C)C)cc1OC (configuration not stated) | . | 18 | . | . | .
Cn1c2ccc(CC(=O)O)cc2c2cc(CC(=O)O)ccc21 | -6 | 5 | 1.1 | 1.1 | -10
Cc1ccc(NC(=O)COc2ccc(/C=C3/SC(=Nc4ccccc4)N(Cc4cccnc4)C3=O)cc2)cc1 | 53* | 9 | 1 | 0.5 | 3
Cc1ccc(C(=O)Nc2ccc3nccnc3c2)cc1 | 8 | 3 | 0.9 | 0.9 | 8
COc1ccccc1Cn1c(=O)c2ccccc2n2c(Sc3ncnc4sccc34)nnc12 | 57* | 3 | 0.4 | 0.4 | 61*
Cc1ccc2nc(NC(=O)c3ccc(NS(=O)(=O)c4cccs4)cc3)sc2c1 | . | 10 | . | . | .
Cc1noc(C)c1S(=O)(=O)Nc1ccc(C(=O)NC2CCCCCC2)cc1 | 41 | 5 | 1.1 | 0.6 | -10
COC(=O)c1cc(CSc2nc3ccccc3[nH]2)oc1C | 87* | 5 | 0 | 0.1 | 98*
O=c1[nH]ncn2cccc12 | -13 | 3 | 1.1 | 1.1 | -6
C=CCn1c(SCC(=O)NCc2ccc3c(c2)OCO3)nc2scc(-c3ccccc3)c2c1=O | 54* | 9 | 0.6 | 0.5 | 37
CC(C)(C)C(=O)Nc1ccc(C(=O)N/N=C/c2ccccc2OC(=O)c2ccccc2)cc1 | 37 | 4 | 0.4 | 0.6 | 64*
CC(=O)Oc1ccc(C(=O)[C@H]2[C@H]3C(=O)N(c4cccc5ccccc45)C(=O)[C@H]3[C@@H]3C=CC=NN32)cc1 | . | 9 | . | . | .
Cc1ncc(S(=O)(=O)c2ccccc2)c(-c2ccccc2Cl)n1 | 19 | 2 | 0.4 | 0.8 | 62*
COc1ccc(NC(=O)NCc2ccncc2)c(OC)c1 | 30 | 16 | 0.6 | 0.7 | 40
C(=N\Nc1ncnc2sc3c(c12)CCC3)/c1ccncc1 | 82* | 2 | 0.2 | 0.2 | 83*
CCCN1C(=O)SC(CC(=O)Nc2ccc(Br)cc2)C1=O (configuration not stated) | 52* | 10 | 0.3 | 0.5 | 70*
COc1ccccc1CN(CC(=O)NCc1ccco1)C(=O)CNS(=O)(=O)c1ccccc1 | 11 | 7 | 0.8 | 0.9 | 16
CCC(=O)Nc1ccc(C(=O)Nc2cccnc2)cc1 | 2 | 15 | 1.1 | 1 | -10
CCOc1ccc2nc(SCC(=O)NCc3ccc4c(c3)OCO4)[nH]c2c1 | 68* | 13 | 0.8 | 0.3 | 24
C=C(C)Cn1c(CCNC(=O)CC)nc2ccccc21 | . | 2 | . | . | .
CCOC(=O)C(CCCOc1ccc(C(C)CC)cc1)C(=O)OCC (configuration not stated) | 71* | 3 | 0.7 | 0.3 | 28
CCC1CCCCN1C(=O)CSc1nnc(-c2c[nH]c3ccccc23)o1 (configuration not stated) | -62 | 5 | 0.1 | 1.6 | 91*
CN(C)S(=O)(=O)c1cccc(-c2nn(-c3ccccc3)cc2/C=C(/C#N)C(=O)NCc2ccco2)c1 | . | 2 | . | . | .
Cc1cc(-c2[nH]nc3c2C(c2cccc(O)c2)C(C#N)=C(N)O3)c(C)s1 (configuration not stated) | 51* | 17 | 0.1 | 0.5 | 88*
O=C(OCC#CCSc1nnc(-c2cccc3ccccc23)o1)c1cccs1 | -96 | 7 | 0.7 | 2* | 27
COC(=O)CN(c1nc(C)c(Br)c(OC)n1)S(=O)(=O)c1ccc(C)cc1 | 89* | 3 | 0.1 | 0.1 | 90*
OC(COCC(F)(F)C(F)(F)C(F)(F)C(F)F)Cn1c2ccccc2c2ccccc21 (configuration not stated) | . | 4 | . | . | .
O=C1CCC(c2ccccc2)N1C(=O)c1cccnc1 (configuration not stated) | . | 19 | . | . | .
